In all, about 16,000 compounds went through this assay and about 5,100 (32%) were called active. Roughly 25% stayed inconclusive and do not appear here. The list shows a part of the results. Unmarked numbers belong to inactive results. Calls follow the shape of the dose curve; as a rule, active = well fitted curve in the direction sought with a large enough effect; inconclusive = small, poorly fitted or top-dose-only effect, or effect the other way; inactive = no such curve, though single readings can be large or run the other way.
biological target: Cytochrome P450 3A4 (Homo sapiens) (UniProt P08684); assay: Cytochrome panel assay with activity outcomes; settings: recombinant CYP, pro-luciferin dealkylation, luminescence, p450-cyp3a4; series mostly up to 57.1 µM; activity, negative = inhibition: at the top concentration
% is scaled to controls: 0 for no effect and ±100 for the full control effect.

Chain of Cytochrome P450 3A4 (Homo sapiens) (P08684 whole entry, looked up): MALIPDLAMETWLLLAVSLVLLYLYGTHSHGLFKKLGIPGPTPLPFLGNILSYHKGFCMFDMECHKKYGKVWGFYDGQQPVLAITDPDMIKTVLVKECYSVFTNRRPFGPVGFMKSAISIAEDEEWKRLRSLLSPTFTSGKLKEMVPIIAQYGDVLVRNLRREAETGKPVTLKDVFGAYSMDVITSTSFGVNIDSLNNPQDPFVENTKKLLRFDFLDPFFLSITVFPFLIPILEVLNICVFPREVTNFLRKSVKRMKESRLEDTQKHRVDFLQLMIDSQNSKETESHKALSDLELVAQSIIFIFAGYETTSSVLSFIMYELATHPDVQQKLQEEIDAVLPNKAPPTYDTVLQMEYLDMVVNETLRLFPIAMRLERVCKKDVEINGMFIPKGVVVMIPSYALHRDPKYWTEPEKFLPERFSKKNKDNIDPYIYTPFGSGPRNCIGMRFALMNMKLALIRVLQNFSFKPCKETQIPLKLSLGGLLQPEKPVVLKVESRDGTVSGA

SMILES	AC50	activity, negative = inhibition
NCCSCCc1ccccc1		-8.42% [at 11.4 µM]
CCSC[C@@H](N)C(=O)O		-3.53% [at 11.4 µM]
CC(C)=C[C@H]1[C@@H](COC(=O)c2ccccc2Cl)C1(C)C		-18.7% [at 11.4 µM]
CCn1c(=O)cc(SCC(=O)N2CCN(C(=O)c3ccco3)CC2)c2ccccc21	7.08 µM (active)	
Cn1cc(C2=C(c3ccc(Cl)cc3Cl)C(=O)NC2=O)c2ccccc21	2.51 µM (active)	
O=C(O)c1sc2cc(C(F)(F)F)cnc2c1-c1ccccc1		-2.07%
O=C(NCc1cccnc1)/C(=C/c1ccc(-c2cccc(Cl)c2)o1)S(=O)(=O)c1ccccc1	0.501 µM (active)	
COCCCNC(=O)C1C2C=CC3(CN(Cc4ccc(C)cc4)C(=O)C13)O2 (stereo not drawn)	7.94 µM (active)	
O=C(NCCC1=CCCCC1)C1CCCN(c2nc3ccccc3o2)C1 (stereo not drawn)	12.6 µM (active)	
N#C/C(=C\c1ccc(O)c(O)c1)C(=O)NCc1ccccc1	15.8 µM (active)	
N[C@]1(C(=O)O)CCc2cc(P(=O)(O)O)ccc21		-9.83%
CCCCCCN(CCCCCC)C(=O)Cc1c(-c2ccc(F)cc2)[nH]c2ccccc12	2.51 µM (active)	
CCCn1nnnc1-c1cccc(Cl)c1		-8.36%
COc1ccc2oc(-c3ccc(C)c(NC(=O)c4ccc(N5CCOCC5)c([N+](=O)[O-])c4)c3)nc2c1	6.31 µM (active)	
Cc1ccc(Cc2cnc(NC(=O)c3cccs3)s2)cc1	7.94 µM (active)	
COc1cccc(NS(=O)(=O)c2ccc3[nH]cc(C(=O)NCCN4CCOCC4)c(=O)c3c2)c1	2.82 µM (active)	
c1ccc2c(CN3CCN(Cc4c[nH]c5ccccc45)CC3)c[nH]c2c1		-20.1% [at 11.4 µM]
C=C(C)[C@@H]1CC=C(C(=O)O)CC1		3.9%
COCCNc1ccnc(-c2ccccc2CN(C)C)n1		-19.7%
CS(=O)(=O)Nc1cccc(-c2nc(NCc3cccs3)c3ccccc3n2)c1	3.16 µM (active)	
O=C(Nc1cccc(NC(=O)c2ccccc2[N+](=O)[O-])n1)c1ccccc1[N+](=O)[O-]	10 µM (active)	
Cc1ccc(OCCNC(=O)c2cc(-n3cnnc3)ccc2Cl)cc1C	7.94 µM (active)	
O=C(O)c1ccccc1N[C@H](c1ccccc1)c1ccc2cccnc2c1O		-13.5% [at 11.4 µM]
COc1ccccc1-c1nc(NCc2ccccc2)c2ccccc2n1	3.98 µM (active)	

SMILES	AC50	activity, negative = inhibition
Cc1cccc(N2CCN(c3ccc(NC(=O)/C=C(/C(=O)O)c4ccccc4)cc3)CC2)c1		0.321% [at 2.29 µM]
CCc1c2c(nc3c(C(C)C)cccc13)-c1cccc(=O)n1C2	15.8 µM (active)	
O=C(Nc1ccccc1)N1CCCC(c2nc(-c3ccc(F)cc3)no2)C1 (stereo not drawn)	14.1 µM (active)	
Cc1ccc(CC(=O)N2CCN(c3cccc(C(F)(F)F)c3)CC2)cc1	3.98 µM (active)	
COc1ccc(CNc2ncncc2-c2c(C)noc2C)c(OC)c1	1.26 µM (active)	
C=CCn1c(Cc2c[nH]c3ccccc23)nnc1SCC(=O)NCc1ccccc1		-3.87% [at 2.29 µM]
O=C(O)CC12C[C@H]3C[C@@H](CC(O)(C3)C1)C2		-10.4% [at 11.4 µM]
Cc1cc(C(F)(F)F)n2nc(-c3cnn(C)c3C(F)(F)F)c(Cl)c2n1		-19%
OC[C@@H](O)COc1cccc2ccccc12		-23%
Cc1cc(OC(=O)c2ccc(Cl)cc2)cc(=O)n1C		-9.63%
CCCCCOc1ccc(NC(=O)C(=O)NCCC2=CCCCC2)cc1		3.45%
CCOC(=O)c1c(NC(=O)c2c(Br)cnn2C)c(C#N)nn1-c1ccccc1		15.3%
CCOc1ccc2c(ccc(/C=C\c3cc(C)c4cccnc4c3O)[n+]2C)c1		-23.9% [at 11.4 µM]
N[C@@]1(C(=O)O)CN[C@H](C(=O)O)C1		24.7%
O=C(/C=C/c1cccnc1)c1ccc(NC(=O)c2cccc(Br)c2)cc1	2.24 µM (active)	
O=C(Nc1cc(Sc2ccccn2)cc([N+](=O)[O-])c1)c1ccc(Cl)cc1	7.94 µM (active)	
CCc1c(O)nc2sc3ccccc3n2c1=O		-8.69%
N#Cc1cccc(NC(=O)N2CC3(CCN(C(=O)c4ccco4)CC3)C2)c1		-26.1%
COc1ccc(C(=O)NN)cc1COc1ccc(Br)cc1	1.26 µM (active)	
COC(=O)[C@@]1(Cc2ccc(OC)cc2)[C@H]2c3cc(C(=O)N4CCCC4)n(CCn4cc([N+](=O)[O-])nc4C)c3C[C@H]2CN1C(=O)c1ccccc1	3.98 µM (active)	
O=C1c2ccccc2-c2ccc(NC(=O)[C@H]3CCCC[C@@H]3C(=O)O)cc21		-29% [at 11.4 µM]
CCOC(=O)c1ccc(N/C(=N\S(=O)(=O)c2ccccc2C)c2ccccc2)cc1	2 µM (active)	
N#C/C(=C\c1c[nH]c2ccccc12)C(=O)c1ccc(O)c(O)c1	7.94 µM (active)	
Nc1cc(Cl)nc(N/N=C/c2ccccc2[N+](=O)[O-])n1	14.1 µM (active)	
